Screening results (PubChem)
TDP1 cell noCPT = qHTS for Inhibitors of human tyrosyl-DNA phosphodiesterase 1 (TDP1): qHTS in cells in absence of CPT; Potency, µM (highest dose often 46.2 µM), most hits filed as inhibitors; DT40 Tdp1-/- hTDP1 cells, no CPT, ATP luminescence, 48 h; AID 686978, 2013; 420,000 tested, 15% active; further: nearly all actives have a fitted effect of over 55% in size
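DT40 Tdp1-/-;hTDP1 cells, no CPT (DMSO vehicle only), 400 cells/well; compounds pin-transferred; ≥48 hr, 37 °C; CellTiter-Glo 30 min RT dark, luminescence read.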
DT40 TDP1 CPT = growth inhibition of DT40 Tdp1-/-;hTDP1 cells with camptothecin (screen for TDP1 inhibitors); AID 686979; 420,000 tested, 12% active; chicken DT40 Tdp1-/-;hTDP1 cells + 20 nM CPT, ATP luminescence, 48 h; Potency, µM (series often up to 46.2 µM), actives largely listed as inhibitors; further: nearly all actives have a fitted effect of over 55% in size
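Chicken DT40 Tdp1-/- cells complemented with human TDP1, 400 cells/well, exposed to compounds plus 20 nM camptothecin for at least 48 h at 37 C; viability read as ATP content by CellTiter-Glo luminescence.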
IL-1B inflam inh = inhibitors of inflammasome signaling (IL-1 beta secretion); THP-1 LPS/ATP IL-1B secretion, AlphaLISA, 16 h; hits give low values; activity change, % at 57.5 µM; 360,000 tested, 4.7% active; in the data active means activity change below about -50%; inconclusive means mostly about -30% to -49%
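Secreted IL-1B measured by AlphaLISA bead assay after 16 h compound exposure of THP-1 cells; compounds (final up to 57.5 uM) added 1 h before LPS (250 ng/mL) and ATP (1.25 mM) stimulation; lower signal means less secretion.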
HT1080-NT tox = kills 2HG-producing HT-1080-NT fibrosarcoma cells. HT-1080-NT fibrosarcoma viability, CellTiter-Glo ATP luminescence, 48 h. Potency, µM (titrated, usually from 46.1 µM), most hits filed as cytotoxic. 360,000 tested, 1.6% active. AID 686970;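 further: NT is the 2HG producing partner of a matched IDH1 knockdown line; nearly all actives have a fitted effect of over 55% in size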
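HT-1080-NT; 750 cells/well; 5% FBS RPMI; 48 h compound, 37 degrees C; CellTiter-Glo luminescence; curve fitting and curve-class assignment.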
HT1080 IDH1KD tx = HT-1080 IDH1 knockdown cell toxicity (counter line). HT-1080 IDH1 knockdown viability, ATP luminescence, 48 h. Potency, µM (titrated, usually from 46.1 µM), most hits filed as cytotoxic. 360,000 tested, 2% active
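IDH1KD HT-1080 cells, 750/well, RPMI + 5% FBS; compound pinned after 2 h settling; 48 h, 37 °C; CellTiter-Glo luminescence; % activity normalised to DMSO and no-cell wells; curves fitted, classed by r2 and efficacy.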
ELG1 repair inh = blocks ELG1-dependent DNA repair in HEK293T cells. HEK293T ELG1-luciferase reporter, luminescence, 16 h; DNA damage induced by 5-fluorouridine. AID 504467. 330,000 tested, 2.3% active. Potency, µM (highest dose often 46.1 µM), most hits filed as inhibitors; further: nearly all actives have a fitted effect of over 55% in size
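Cells (2,000 per well) received 5-fluorouridine plus test compound or DMSO and were incubated 16 hr at 37 °C, 5% CO2. Luciferase activity was read by luminescence 30 min after ONE-Glo addition; signal suppression marked inhibition of damage-induced ELG1 function.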
A number is an active result; 0 = inactive; ? = inconclusive; - = no result shown. The list is not random: actives were taken first. Their share in the collection is about 19%. Unless noted, the call rests on the fitted dose curve; in most records, active means well fitted curve in the direction sought with a large enough effect; inconclusive means small, poorly fitted or top-dose-only effect, or another doubt; inactive means no such curve, though single readings can be large; an effect the other way counts as inactive or inconclusive.

SMILES	TDP1 cell noCPT	DT40 TDP1 CPT	IL-1B inflam inh	HT1080-NT tox	HT1080 IDH1KD tx	ELG1 repair inh
c1ccc(Cn2nnnc2CN2CCOCC2)cc1	0	0	0	0	0	0
N#CC(C(O)c1ccccc1)N1CCOCC1 (centres undefined)	?	0	0	0	0	-
Cc1cc(NC(=O)c2ccccc2Cl)n(C(C)(C)C)n1	0	0	0	0	0	0
CN(CC(=O)Nc1c(Cl)cccc1Cl)C(=O)c1cc(-c2cccs2)nn1-c1ccccc1	?	?	0	0	0	0
COc1ccc(NC(=O)Cn2c(=O)n(-c3ccc(C)cc3)c(=O)c3c2cnn3C)cc1	?	0	-	-	-	-
C[C@@H]1CN([C@@H](C)CO)S(=O)(=O)c2ccc(Br)cc2O[C@H]1CN(C)Cc1ccccn1	23µM	15µM	0	0	0	-
CCCn1nc(C(=O)Nc2cccc(C(=O)OC)c2)c2ccccc2c1=O	?	?	0	0	0	23µM
CC(C)Oc1ccc(S(=O)(=O)N2CCOCC2)cc1NC(=O)CSc1nnc(C2CC2)n1C	0	0	0	0	0	-
CCN(Cc1ccccc1)S(=O)(=O)c1cc(C(=O)Nc2cc(Cl)cc(Cl)c2)ccc1F	6.5µM	6.5µM	-	-	-	-
COc1ccc(S(=O)(=O)N2CCCCCC2)cc1NC(=O)CN1C(=O)NC(C)(c2ccccc2)C1=O (centres undefined)	?	?	0	0	0	?
CC(=O)n1cc([C@H]2C=C(C(=O)Nc3ccccc3)O[C@@H](OCc3ccc(CO)cc3)C2)c2ccccc21	9.2µM	8.2µM	0	0	0	9.2µM
COc1ccc(N2C(=O)C3CCCN3C2c2cc(OC)c(OC)c(OC)c2)cc1 (centres undefined)	0	0	0	0	0	0
Cn1c2ccccc2c2nnc(SCC(=O)Nc3cccc(C(=O)O)c3)nc21	0	0	0	0	0	0
O=C(/C=C/c1ccccc1)c1ccc(O)cc1O	16µM	?	-	-	-	-
CC(=O)Nc1ccc(Nc2nc3ccccc3nc2NS(=O)(=O)c2ccc(Cl)c([N+](=O)[O-])c2)cc1	5.8µM	7.31µM	-107.5	0	0	-
NNc1nnc2c3cc(F)ccc3n(Cc3ccccc3)c2n1	18µM	?	0	?	?	9.2µM
Cn1c2c(c(=O)n(C)c1=O)CN(Cc1ccccc1)CN2	0	0	0	0	0	-
Cc1c(C)n(CCN(C)C)c2ncnc(NCc3ccccc3)c12	0	0	0	0	0	0
COc1ccc(NC(=O)CSc2nnc(NC(=O)c3ccccc3C(=O)O)s2)cc1	?	25.9µM	0	0	0	0
CC1(C(=O)O)CCCN(C(=O)c2ccc(OC(F)F)cc2)C1 (centres undefined)	0	0	0	0	0	-
Cc1ccc2oc(C(=O)Nc3ccc(S(=O)(=O)N4CCCC(C)C4)cc3)cc(=O)c2c1 (centres undefined)	8.2µM	16µM	-	-	-	-
O=C(CCN1CCC(c2ccccc2)C1)c1cccs1 (centres undefined)	2.59µM	1.84µM	0	?	3.98µM	0
Cc1ccc(S(=O)(=O)NCCc2csc(-c3cccc(F)c3)n2)cc1	15µM	21µM	-	-	-	-
COC(=O)CC1(C(=O)OC)Oc2ccc(Br)cc2C(=O)N1c1cc(Cl)c(Cl)cc1Cl (centres undefined)	5.8µM	8.2µM	0	?	0	16µM
COc1cc(C(=O)Nc2nonc2-c2ccc(C)c(C)c2)cc(OC)c1OC	0	0	-	-	-	-
CC(=O)c1ccc(NC(=O)Cn2nc(C(F)(F)F)c3c2CCCC3)cc1	?	0	-	-	-	-
COc1ccc(CCC(=O)OCC(=O)c2cccc(OC)c2)cc1	0	0	0	0	0	0
Cc1ccc(C(=O)NC2(C(F)(F)F)C(=O)Nc3c2c(=O)[nH]c(=O)n3CCc2ccccc2)cc1 (centres undefined)	0	0	-	-	-	-
O=C(c1cc(COc2ccc(F)cc2Cl)on1)N1CC2C[C@@H]3CC1C[C@H](C2)C3	?	1.3µM	0	0	0	?
